Experimental data as given in PubChem BioAssay (NCATS).
Unmarked numbers belong to inactive results. Results filed as inconclusive are left out. The source made the active and inactive calls. Unless noted, the call rests on the fitted dose curve; in most records, active means well fitted curve in the direction sought with a large enough effect; inconclusive means small, poorly fitted or top-dose-only effect, or another doubt; inactive means no such curve, though single readings can be large; an effect the other way counts as inactive or inconclusive.

Key:
[1] = AP1 Signaling Pathway (AID 357; active means well fitted curve in either direction with a large enough effect, not every such curve was filed as active); conditions: ME-180 AP-1-bla reporter, EGF-induced, beta-lactamase ratio, 5 h; series mostly up to 38 µM
How it was run: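 Modulation of EGF-driven AP-1 transcription was assessed with a beta-lactamase reporter in ME-180 cells. Compound and EC50 EGF were co-incubated 5 hours at 37 °C before 2.5-hour CCF4 loading at room temperature and dual-emission reading.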

[2] = NFAT Signaling Pathway (AID 444; active means well fitted curve in either direction with a large enough effect, not every such curve was filed as active); conditions: Jurkat NFAT-bla M1, carbachol, beta-lactamase ratio, 5 h; at 17.2 µM (top of the series)
How it was run: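 Read-out: CCF4 FRET ratio (460 nm/530 nm) after 1 h RT dye loading, used for %activity and AC50 from titration series. Cells: Jurkat NFAT-β-lactamase/M1 line, treated with compound plus 1 uM carbachol for 5 h, 37 °C.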

[3] = biological target: 3',5'-cyclic-AMP phosphodiesterase 4B (Homo sapiens) (UniProt Q07343); test: qHTS Assay for Inhibitors of PDE-IV (AID 607; active means well fitted activation curve with a large enough effect in the main read-out, with a control signal flat, not every such curve was filed as active); conditions: HEK293 ACTOne CNG channel cells, membrane potential fluorescence; series mostly up to 22.9 µM
How it was run: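 Cell-based read-out of cAMP via a modified cyclic nucleotide-gated channel and membrane potential dye (535/590 nm) in HEK293 cells expressing PDE4 endogenously. Compounds tested up to 22.9 uM final; 100 uM RO 20-1724 reference.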

[4] = Inflammasome Signaling qHTS Counterscreen: IL-1-beta AlphaLISA counterscreen against the NCATS CANVASS Library (AID 1347381); conditions: Purified IL-1beta AlphaLISA signal interference counterscreen; series mostly up to 57.5 µM
How it was run: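 Cell-free interference check: compounds added to medium spiked with 4 pg purified IL-1β. Anti-IL-1β acceptor beads (6 ug/mL) with 0.6 nM biotinylated antibody added for 1 h at RT, then streptavidin donor beads (24 ug/mL) for 30 min in the dark. AlphaLISA read at 680/615 nm.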

[5] = Cytotoxicity qHTS for assessment of Hepg2 cells membrane integrity screened against the NCATS CANVASS Library (AID 1347387); conditions: HepG2 LDH release (CytoTox-ONE) fluorescence, 5 h; series mostly up to 46.1 µM
How it was run: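 HepG2 cells (2000/well) attached overnight, then exposed 5 hr at 37C to compounds in an 11-point series (0.59 nM - 46 uM final). LDH release from damaged membranes read fluorometrically (CytoTox-ONE; 560/590 nm) after 10 min at room temperature.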

[6] = qHTS assay for small molecule disruptors of mitochondrial membrane potential screened against the NCATS CANVASS Library (AID 1347389); conditions: HepG2 mitochondrial membrane potential, m-MPI red/green ratio, 1.5 h; series mostly up to 46.1 µM
How it was run: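 HepG2 cells (2,000/well) plated overnight, then exposed to compounds in 11-point qHTS series for 1 h at 37C before 30 min Mito-MPS dye; depolarization read as fall in red aggregate (590 nm) to green monomer (535 nm) fluorescence.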

[7] = qHTS for activators of Nrf2/ARE signaling pathway screened against the NCATS CANVASS Library (AID 1347391); conditions: ARE-bla HepG2, beta-lactamase reporter, 16 h; series mostly up to 46.1 µM
How it was run: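 ARE-bla HepG2 beta-lactamase reporter cells exposed to compounds for 16 h at 37C; CCF4 substrate 2 h, fluorescence at ex 405 nm, em 460/530 nm. Viability by CellTiter-Glo luminescence.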

[8] = Vero-766 cells viability qHTS against the NCATS CANVASS Library: Counterscreen for Zika virus inhibition assay (AID 1347394); conditions: Vero 766 viability, CellTiter-Glo luminescence, 72 h; series mostly up to 46.1 µM
How it was run: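 Counterscreen for toxicity: Vero 766 cells exposed 72 h to an 11-point compound series, viability by CellTiter-Glo.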

[9] = qHTS for inhibitors of Wild type Zika virus screened against the NCATS CANVASS Library (AID 1347396); conditions: Vero cells, Zika virus CPE, CellTiter-Glo, 72 h; series mostly up to 45.9 µM
How it was run: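 Luminescent CellTiter Glo read-out of virus-induced cytotoxicity, 72 h post-infection, in Vero 766 cells. Compounds were tested at 11 concentrations; uninfected, vehicle-treated wells defined 100% inhibition.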

[10] = Viability qHTS for inhibitors of the SERCaMP assay screened against the NCATS CANVASS Library (AID 1347400); conditions: SH-SY5Y SERCaMP cells viability, CellTiter-Glo, 48 h; series mostly up to 92.2 µM
How it was run: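 SH-SY5Y-GLuc SERCaMP MJH297-derived cells, 1000/well, plated 4 h, then exposed to compounds in an 11-point qHTS series for 48 h at 37C. Viability read as CellTiter-Glo luminescence.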

[11] = Redox Reaction Profiling qHTS: Assay Interference Panel against the NCATS CANVASS Library (AID 1347401); conditions: resazurin-DTT redox cycling, fluorescence, 15 min; series mostly up to 57.1 µM
How it was run: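 Cell-free redox surrogate: 5 uM resazurin + 200 uM DTT, 50 mM HEPES pH 7.3/50 mM NaCl; cpds pinned, 11-pt qHTS; Ex525/Em598 read t0 and t=15 min, dark.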

[12] = NCATS anti-infectives library activity on HEK293 viability as a counter-qHTS vs the C. elegans viability qHTS (AID 1745854); conditions: HEK293 viability counter-screen; series mostly up to 41.8 µM
How it was run: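 HEK293 cells (1,500/well) exposed 24 hr at 37C to 1:5 titrations, up to 41.7 uM final; counter-screen to a C. elegans viability qHTS. Viability by CellTiter-Glo luminescence after 10 min at room temperature; digitonin as control.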

[13] = NCATS anti-infectives library activity on the primary C. elegans qHTS viability assay (AID 1745855; calls by dose curve); conditions: C. elegans worm area imaging, day 7; series mostly up to 41.8 µM
How it was run: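 Viability read-out is GFP fluorescence of PE254-GFP-FLuc C. elegans, measured by laser cytometry (488 nm) at day 0, 3 and 7. Ten L1 worms per well were incubated 7 days at 21 °C with compounds and bacterial capsules in S medium.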

[14] = S16 Schwann cell PMP22 intronic element beta-lactamase assay (AID 624044; calls by dose curve); conditions: S16 rat Schwann cells, PMP22 element beta-lactamase FRET, 24 h; series mostly up to 38.3 µM
How it was run: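 Rat S16 Schwann cells with beta-Lac driven by a PMP22 intronic element, compound-treated 24 h at 37 °C. LiveBLAzer FRET B/G read: 460 nm normalized to potassium clavulanate vs DMSO; 535 nm FRET as viability; concentration-effect curves classified.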

[15] = biological target: Luciferin 4-monooxygenase (Photinus pyralis) (UniProt P08659); test: Biochemical firefly luciferase enzyme assay for NPC (AID 624030); conditions: purified P. pyralis luciferase, luminescence, 5 min; series mostly up to 58.6 µM
How it was run: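 Direct inhibition of firefly luciferase enzyme (10 nM final, 50 mM Tris Acetate) assessed by luminescence within 5 minutes. Percent activity scaled between DMSO and PTC124 positive control, with concentration-effect curves classified by fit quality and response.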

[16] = biological target: Endonuclease 4 (Escherichia coli (strain K12)) (UniProt P0A6C1); test: Counterscreen for APE1 Inhibitors: qHTS Validation Assay for Inhibitors of Endonuclease IV (AID 1708); conditions: E. coli endonuclease IV, DNA cleavage fluorescence; series mostly up to 57.1 µM
How it was run: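 qHTS concentration-response format; LOPAC1280 tested under APE1-screen conditions. 2 nM enzyme, 15 min compound preincubation at RT, then 50 nM TAMRA/BHQ-2 abasic substrate; kinetic fluorescence read, three reads at 60 s intervals.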

[17] = Cell Viability - BJ (AID 421; calls by dose curve); conditions: BJ fibroblast viability, qHTS
How it was run: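 Cytotoxicity as drop in intracellular ATP (CellTiter-Glo, 20 min RT) after 40 hr compound exposure of BJ fibroblasts at 37 °C. Titrations scaled between DMSO and 100 uM tamoxifen, Hill-fitted for AC50.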

[18] = qHTS Assay for Identification of Small Molecule Inducers of Hypoxia Response (AID 2120; active means well fitted curve in the direction sought with a large enough effect in the signal ratio, with a control signal flat, not every such curve was filed as active; the % refers to the signal ratio); conditions: hypoxia response reporter cells, beta-lactamase ratio readout; series mostly up to 104 µM
How it was run: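 HRE-bla ME-180 cells in Opti-MEM with 0.5% dialyzed FBS, pre-plated 4-5 h, then compound titration for 17 h at 37 degrees Celsius. CCF4 loaded 2.5 h at room temperature; 460/530 nm ratio gave %Activity and AC50 for induction.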

[19] = biological target: Glutathione peroxidase 1 (Homo sapiens) (UniProt P07203); test: Primary qHTS Assay for Inhibitors of Recombinant Selenoprotein Glutathione Peroxidase 1 (GPX1) (AID 1845191); conditions: recombinant GPX1, GR-coupled NADPH fluorescence, 15 min; series mostly up to 48.8 µM
How it was run: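 10 nM GPX1 + cpd, 30 min RT; start w/ 1 mM GSH, 0.5 mM cumene hydroperoxide, 0.5 mM NADPH, 100 nM GR, 0.01% BSA; buffer 50 mM Tris-HCl pH 7.5, 2 mM EDTA, 150 mM NaCl; Fl 340/450, 0 & 15 min.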

[20] = biological target: Phospholipid hydroperoxide glutathione peroxidase GPX4 (Homo sapiens) (UniProt P36969); test: Primary qHTS Assay for Inhibitors of Recombinant Selenoprotein Glutathione Peroxidase 4 (GPX4) (AID 1845192); conditions: recombinant GPX4, GR-coupled NADPH fluorescence, 15 min; series mostly up to 50 µM
How it was run: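 NADPH consumption, followed by fluorescence at 340/450 nm between 0 and 15 min, reports GPX4 activity via coupled glutathione reductase (100 nM). Enzyme 200 nM was pre-exposed to compound 30 min; 0.5 mM cumene hydroperoxide and 1 mM GSH served as substrates.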

Sequence of Luciferin 4-monooxygenase (Photinus pyralis) (P08659 whole entry, looked up): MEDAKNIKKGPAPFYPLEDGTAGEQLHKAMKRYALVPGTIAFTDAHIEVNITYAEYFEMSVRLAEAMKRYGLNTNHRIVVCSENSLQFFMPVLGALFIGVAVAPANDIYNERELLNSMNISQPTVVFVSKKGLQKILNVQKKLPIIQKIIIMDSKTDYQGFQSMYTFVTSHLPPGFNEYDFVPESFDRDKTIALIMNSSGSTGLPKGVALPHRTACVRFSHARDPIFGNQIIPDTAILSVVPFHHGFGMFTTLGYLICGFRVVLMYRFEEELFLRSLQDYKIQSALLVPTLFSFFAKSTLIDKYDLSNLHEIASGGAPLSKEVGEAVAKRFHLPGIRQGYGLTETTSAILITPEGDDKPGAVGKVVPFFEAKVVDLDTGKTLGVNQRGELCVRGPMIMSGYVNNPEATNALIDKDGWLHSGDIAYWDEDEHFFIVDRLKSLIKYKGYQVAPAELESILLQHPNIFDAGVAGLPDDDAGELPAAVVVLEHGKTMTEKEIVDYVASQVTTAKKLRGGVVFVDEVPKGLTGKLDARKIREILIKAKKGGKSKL
Sequence of Glutathione peroxidase 1 (Homo sapiens) (P07203 whole entry, looked up): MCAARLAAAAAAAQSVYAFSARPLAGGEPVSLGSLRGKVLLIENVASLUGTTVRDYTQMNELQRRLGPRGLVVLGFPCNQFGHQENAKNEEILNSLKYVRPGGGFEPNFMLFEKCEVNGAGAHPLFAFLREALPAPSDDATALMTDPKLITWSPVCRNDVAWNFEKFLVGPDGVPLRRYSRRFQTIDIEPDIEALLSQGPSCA
Sequence of Phospholipid hydroperoxide glutathione peroxidase GPX4 (Homo sapiens) (P36969 whole entry, looked up): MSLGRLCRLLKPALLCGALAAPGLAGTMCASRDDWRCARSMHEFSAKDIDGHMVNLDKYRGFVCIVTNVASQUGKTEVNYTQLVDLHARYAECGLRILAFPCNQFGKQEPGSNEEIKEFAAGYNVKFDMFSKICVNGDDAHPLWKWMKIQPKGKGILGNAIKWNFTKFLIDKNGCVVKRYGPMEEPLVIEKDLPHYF
Sequence of 3',5'-cyclic-AMP phosphodiesterase 4B (Homo sapiens) (Q07343 whole entry, looked up): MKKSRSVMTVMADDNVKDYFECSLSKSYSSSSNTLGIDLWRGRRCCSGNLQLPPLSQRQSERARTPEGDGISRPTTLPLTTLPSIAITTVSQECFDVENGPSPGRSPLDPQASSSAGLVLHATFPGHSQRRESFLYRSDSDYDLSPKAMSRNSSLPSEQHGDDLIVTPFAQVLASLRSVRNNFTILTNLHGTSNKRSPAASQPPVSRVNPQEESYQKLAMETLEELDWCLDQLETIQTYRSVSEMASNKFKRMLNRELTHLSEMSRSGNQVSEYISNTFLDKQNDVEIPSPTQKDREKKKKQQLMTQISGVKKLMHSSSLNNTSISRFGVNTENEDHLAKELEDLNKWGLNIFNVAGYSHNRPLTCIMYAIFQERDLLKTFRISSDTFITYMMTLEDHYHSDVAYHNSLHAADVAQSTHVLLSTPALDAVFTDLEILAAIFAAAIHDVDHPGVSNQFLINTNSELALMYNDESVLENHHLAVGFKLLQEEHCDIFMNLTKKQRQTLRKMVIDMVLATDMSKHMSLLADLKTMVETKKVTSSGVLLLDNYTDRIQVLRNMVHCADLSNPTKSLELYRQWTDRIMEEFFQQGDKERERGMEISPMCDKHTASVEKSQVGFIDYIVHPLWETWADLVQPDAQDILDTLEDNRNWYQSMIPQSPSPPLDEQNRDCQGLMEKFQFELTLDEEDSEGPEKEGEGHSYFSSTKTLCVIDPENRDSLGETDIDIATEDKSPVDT

With CN(C)Cc1c[nH]c2ccccc12 the outcome [1] was “inactive”, the activity change, negative = inhibition [2] was 1.81% and the Potency [3] was “inactive”. For the same compound, the outcome [4] was “inactive”, the outcome [5] was “inactive” and the Potency [6] was “inactive”. For the same compound, the Potency [7] was “inactive”, the Potency [8] was “inactive” and the Potency [9] was “inactive”. For the same compound, the Potency [10] was “inactive”, the Potency [11] was “inactive” and the Potency [12] was “inactive”. For the same compound, the Potency [13] was “inactive”.

In the case of COC(=O)C[C@](O)(CCCC(C)(C)O)C(=O)O[C@@H]1C(OC)=C[C@]23CCCN2CCc2cc4c(cc2[C@H]13)OCO4, the Potency [14] is reported as 89.1 nM (active).

With Nc1ncnc2c1ncn2[C@@H]1O[C@H](COP(=O)(O)OP(=O)(O)OP(=O)(O)O)[C@@H](O)[C@H]1O the Potency [15] was “inactive”.

With CN[C@H](CC(C)C)C(=O)N[C@H]1C(=O)N[C@@H](CC(N)=O)C(=O)N[C@H]2C(=O)N[C@H]3C(=O)N[C@H](C(=O)N[C@H](C(=O)O)c4cc(O)cc(O)c4-c4cc3ccc4O)[C@H](O)c3ccc(c(Cl)c3)Oc3cc2cc(c3O[C@@H]2O[C@H](CO)[C@@H](O)[C@H](O)[C@H]2O[C@H]2C[C@](C)(N)[C@H](O)[C@H](C)O2)Oc2ccc(cc2Cl)[C@H]1O the outcome [16] was “inactive”.

For Cc1ccccc1O, the Potency [17] was greater than 92 µM, the outcome [18] was “inactive” and the Potency [19] was “inactive”. The Potency [20] was “inactive”.
